This note sets out measurements from the supplement of paper PMC6897291.

The subject of this assay is RIVA. Kind of assay: growth inhibition by drug plus 177Lu-lilotomab satetraxetan (1 - RLU/untreated control) (fraction); higher = stronger inhibition. The conditions noted are these: 177Lu-lilotomab satetraxetan 0.5 ug/ml. On the procedure: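 RIVA (RI-1) ABC-DLBCL cells were pretreated or not for 18 h with 0.5 ug/ml 177Lu-lilotomab satetraxetan (600 MBq/mg), washed and seeded (3000 cells/well) on 384-well plates pre-printed with the Selleck Cambridge Cancer Compound library. Viability was read by RealTime-Glo luminescence on days 3-6 after seeding. Effect = 1 - RLU/mean RLU of the 48 untreated no-drug control wells per plate; Bliss score = (M-E)/(1-Fa).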

Turning to `Cc1csc(-c2nnc(Nc3ccc(Oc4ncccc4-c4ccnc(N)n4)cc3)c3ccccc23)c1`, the “growth inhibition by drug plus 177Lu-lilotomab satetraxetan” value (shortened to “growth inhibition”) reads like this: (10 nM, time (day): 3) 0.482; (10 nM, time (day): 4) 0.52; (10 nM, time (day): 5) 0.572; (10 nM, time (day): 6) 0.659; (100 nM, time (day): 3) 0.496; (100 nM, time (day): 4) 0.552. Further, the “growth inhibition” value worked out at 0.581 (100 nM, time (day): 5) and 0.676 (100 nM, time (day): 6).

On to `COc1cc2nc(N3CCCN(C)CC3)nc(NC3CCN(Cc4ccccc4)CC3)c2cc1OC`, for which the “growth inhibition” value was 0.498 (10 nM, time (day): 3); 0.588 (10 nM, time (day): 4); 0.618 (10 nM, time (day): 5); 0.631 (10 nM, time (day): 6); 0.469 (100 nM, time (day): 3); 0.552 (100 nM, time (day): 4). For the same compound, the “growth inhibition” value runs as follows: (100 nM, time (day): 5) 0.569; (100 nM, time (day): 6) 0.565.

`CCC(C)(C)C(=O)O[C@H]1C[C@@H](C)C=C2C=C[C@H](C)[C@H](CC[C@@H]3C[C@@H](O)CC(=O)O3)[C@H]21` [Simvastatin (Zocor)]: the “growth inhibition” value runs as follows: (10 nM, time (day): 3) 0.493; (10 nM, time (day): 4) 0.554; (10 nM, time (day): 5) 0.575; (10 nM, time (day): 6) 0.582; (100 nM, time (day): 3) 0.469; (100 nM, time (day): 4) 0.494. Further, the “growth inhibition” value stood at 0.501 (100 nM, time (day): 5) and 0.48 (100 nM, time (day): 6).

On to `Oc1ccc(Nc2nc(-c3ccc(Cl)cc3)cs2)cc1`, for which the “growth inhibition” value runs as follows: (10 nM, time (day): 3) 0.383; (10 nM, time (day): 4) 0.501; (10 nM, time (day): 5) 0.516; (10 nM, time (day): 6) 0.539; (100 nM, time (day): 3) 0.158; (100 nM, time (day): 4) 0.298. In addition, the “growth inhibition” value (100 nM, time (day): 5) was determined as 0.304 and the “growth inhibition” value (100 nM, time (day): 6) was 0.293.

Turning to `O=C(CCc1ccc(O)cc1)c1c(O)cc(O)cc1O` [Phloretin (Dihydronaringenin)], the “growth inhibition” value by setting is: (10 nM, time (day): 3) 0.412; (10 nM, time (day): 4) 0.555; (10 nM, time (day): 5) 0.573; (10 nM, time (day): 6) 0.596; (100 nM, time (day): 3) 0.427; (100 nM, time (day): 4) 0.522. Also, the “growth inhibition” value was 0.532 (100 nM, time (day): 5) and 0.521 (100 nM, time (day): 6).
